From PubChem BioAssay
Active and inactive are the calls of the source.

Columns and labels:
[1] = binders of probe aFSTL3 on microarray, primary screen, stem cell growth factor project, biochemical, small-molecule microarray, fluorescence 635/667 (AID 1064); conditions: higher = more signal;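 note: measures binding of the biotinylated anti-FSTL3 antibody to printed compounds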
[2] = binders from COS7 lysate, DM2A8 probe, primary screen, torsin A project, cell lysate, small-molecule microarray, fluorescence 635/667 (AID 1065); conditions: higher = more signal, COS7 lysate expressing mutant human TOR1A
[3] = binders of probe aFGF2 on microarray, primary screen, stem cell growth factor project, biochemical, small-molecule microarray, fluorescence 635/667 (AID 1067); conditions: higher = more signal;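 note: measures binding of biotinylated aFGF2 protein to printed compounds on slides; z-score merges feature fluorescence and signal-to-noise across triplicate slides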
[4] = binders of probe aFGF10 on microarray, primary screen, stem cell growth factor project, biochemical, small-molecule microarray, fluorescence 635/667 (AID 1071); conditions: higher = more signal;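 note: score merges 667 nm spot intensity and signal to noise from triplicate slides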
[5] = biological target: Neurogenic locus notch homolog protein 2 (Homo sapiens) (UniProt Q04721); test: Notch2 binders on small-molecule microarrays, primary screen, biochemical, small-molecule microarray, 635 nm fluorescence, stem cell growth factors (AID 1073); conditions: Notch2 binding, higher = more signal
Neurogenic locus notch homolog protein 2 (Homo sapiens), sequence (Q04721 whole entry, looked up, canonical isoform): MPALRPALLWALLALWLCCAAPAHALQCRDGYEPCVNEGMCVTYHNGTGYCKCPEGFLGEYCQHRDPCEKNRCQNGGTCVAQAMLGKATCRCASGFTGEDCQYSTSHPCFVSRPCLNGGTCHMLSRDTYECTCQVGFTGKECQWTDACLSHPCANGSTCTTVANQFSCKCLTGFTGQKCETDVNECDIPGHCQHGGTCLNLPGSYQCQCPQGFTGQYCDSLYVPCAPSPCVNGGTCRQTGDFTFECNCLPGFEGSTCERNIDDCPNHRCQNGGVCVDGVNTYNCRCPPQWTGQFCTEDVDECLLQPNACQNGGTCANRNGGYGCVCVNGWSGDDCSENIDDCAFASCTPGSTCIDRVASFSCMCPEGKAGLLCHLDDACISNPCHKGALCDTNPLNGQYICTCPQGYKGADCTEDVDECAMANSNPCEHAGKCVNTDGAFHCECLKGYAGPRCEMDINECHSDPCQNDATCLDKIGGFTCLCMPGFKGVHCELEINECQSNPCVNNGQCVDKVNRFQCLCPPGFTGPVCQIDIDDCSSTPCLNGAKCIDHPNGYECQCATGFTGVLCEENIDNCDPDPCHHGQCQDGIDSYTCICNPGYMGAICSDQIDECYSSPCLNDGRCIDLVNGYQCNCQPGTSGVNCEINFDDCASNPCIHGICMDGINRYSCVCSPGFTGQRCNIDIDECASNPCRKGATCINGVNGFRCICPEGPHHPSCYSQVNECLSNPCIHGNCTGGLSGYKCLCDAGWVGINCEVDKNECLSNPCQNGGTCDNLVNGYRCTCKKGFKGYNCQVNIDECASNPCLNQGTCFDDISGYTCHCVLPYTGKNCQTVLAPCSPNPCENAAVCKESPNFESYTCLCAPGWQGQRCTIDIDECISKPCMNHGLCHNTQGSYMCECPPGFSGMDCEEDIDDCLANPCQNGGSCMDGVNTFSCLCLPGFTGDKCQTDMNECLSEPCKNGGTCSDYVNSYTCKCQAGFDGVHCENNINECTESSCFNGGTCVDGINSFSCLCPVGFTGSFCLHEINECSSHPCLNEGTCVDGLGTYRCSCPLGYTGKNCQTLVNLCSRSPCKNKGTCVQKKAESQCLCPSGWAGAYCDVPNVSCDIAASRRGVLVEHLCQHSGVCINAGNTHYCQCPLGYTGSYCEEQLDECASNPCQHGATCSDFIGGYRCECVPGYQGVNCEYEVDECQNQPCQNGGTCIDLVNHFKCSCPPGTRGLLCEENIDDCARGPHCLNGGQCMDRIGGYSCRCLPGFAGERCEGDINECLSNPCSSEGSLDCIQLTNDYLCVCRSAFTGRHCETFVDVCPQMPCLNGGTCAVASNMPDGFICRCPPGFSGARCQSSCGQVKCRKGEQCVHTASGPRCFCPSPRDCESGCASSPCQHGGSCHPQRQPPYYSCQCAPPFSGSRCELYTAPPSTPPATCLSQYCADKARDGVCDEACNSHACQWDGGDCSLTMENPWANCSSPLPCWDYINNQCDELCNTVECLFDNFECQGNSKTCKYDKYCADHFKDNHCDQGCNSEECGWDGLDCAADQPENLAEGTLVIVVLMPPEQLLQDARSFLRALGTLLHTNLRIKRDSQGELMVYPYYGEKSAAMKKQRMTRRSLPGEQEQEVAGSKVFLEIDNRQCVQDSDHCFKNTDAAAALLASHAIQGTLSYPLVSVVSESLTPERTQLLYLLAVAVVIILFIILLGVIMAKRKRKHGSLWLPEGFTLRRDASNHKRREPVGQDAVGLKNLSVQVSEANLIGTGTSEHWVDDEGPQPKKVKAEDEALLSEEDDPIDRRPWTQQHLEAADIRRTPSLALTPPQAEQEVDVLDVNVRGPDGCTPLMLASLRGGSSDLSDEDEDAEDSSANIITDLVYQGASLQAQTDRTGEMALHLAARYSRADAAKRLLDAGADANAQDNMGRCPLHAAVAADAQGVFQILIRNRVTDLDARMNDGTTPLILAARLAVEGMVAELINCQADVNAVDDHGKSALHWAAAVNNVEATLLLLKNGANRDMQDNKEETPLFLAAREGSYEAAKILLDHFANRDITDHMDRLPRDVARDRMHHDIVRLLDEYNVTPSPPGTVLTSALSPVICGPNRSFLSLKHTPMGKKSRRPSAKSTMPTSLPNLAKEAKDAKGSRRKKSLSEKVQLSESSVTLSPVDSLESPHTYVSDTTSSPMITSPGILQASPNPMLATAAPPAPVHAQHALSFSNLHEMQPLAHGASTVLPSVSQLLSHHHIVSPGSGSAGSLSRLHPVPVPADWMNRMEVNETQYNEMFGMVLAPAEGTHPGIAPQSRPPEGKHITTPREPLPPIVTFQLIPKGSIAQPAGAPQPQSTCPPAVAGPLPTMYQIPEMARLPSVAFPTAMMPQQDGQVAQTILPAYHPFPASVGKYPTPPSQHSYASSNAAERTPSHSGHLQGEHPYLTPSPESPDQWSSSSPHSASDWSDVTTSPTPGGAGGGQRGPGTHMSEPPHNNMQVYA

[6] = biological target: Pro-neuregulin-1, membrane-bound isoform (Homo sapiens) (UniProt Q02297); test: NRG1 binders on small-molecule microarrays, primary screen, psychiatric disease protein project, biochemical, small-molecule microarray, fluorescence 635/667 (AID 1075); conditions: NRG1 binding, 635 nm fluorescence, higher = more signal;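 note: score combines 667 nm spot fluorescence with signal to noise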
Pro-neuregulin-1, membrane-bound isoform (Homo sapiens), sequence (Q02297 whole entry, looked up, the tested form may be a part, canonical isoform): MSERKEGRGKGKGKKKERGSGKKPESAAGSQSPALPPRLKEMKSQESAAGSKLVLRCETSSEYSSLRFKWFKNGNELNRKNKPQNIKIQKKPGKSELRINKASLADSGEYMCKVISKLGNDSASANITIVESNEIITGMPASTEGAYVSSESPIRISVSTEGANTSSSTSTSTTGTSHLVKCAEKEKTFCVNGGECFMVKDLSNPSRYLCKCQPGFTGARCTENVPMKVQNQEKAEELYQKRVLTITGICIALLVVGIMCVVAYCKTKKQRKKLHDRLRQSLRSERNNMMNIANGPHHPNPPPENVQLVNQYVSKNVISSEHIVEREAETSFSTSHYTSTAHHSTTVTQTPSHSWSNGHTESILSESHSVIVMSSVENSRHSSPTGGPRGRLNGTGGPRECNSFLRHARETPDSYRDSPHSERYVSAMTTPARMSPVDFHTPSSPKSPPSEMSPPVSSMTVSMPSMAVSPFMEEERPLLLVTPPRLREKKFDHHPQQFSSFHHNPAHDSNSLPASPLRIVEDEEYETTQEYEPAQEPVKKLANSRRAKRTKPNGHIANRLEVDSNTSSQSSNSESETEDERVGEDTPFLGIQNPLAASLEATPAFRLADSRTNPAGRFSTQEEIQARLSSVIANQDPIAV

[7] = tested on: Neuregulin-1 EGF-like domain; test: binders of neuregulin-1 EGF-like domain, primary screen, biochemical, small-molecule microarray, 635 nm fluorescence (AID 1081); conditions: small-molecule microarray binding, higher = more signal;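 note: binding of the protein to compounds printed on small-molecule microarray slides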
[8] = FRG1 promoter luciferase signal modulators, primary screen, FRG1 inhibition for FSHD, cell-based, C2C12 myotubes, firefly/Renilla luciferase, luminescence (AID 1084); conditions: higher = more signal, called active from +8 up or from −8 down
[9] = binders of probe aFST on microarray, primary screen, stem cell growth factor project, biochemical, small-molecule microarray, fluorescence 635/667 (AID 1086); conditions: higher = more signal;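 note: score merges 667 nm fluorescence with signal-to-noise of each printed compound spot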
[10] = binders of probe aHhip on microarray, primary screen, stem cell growth factor project, biochemical, small-molecule microarray, fluorescence 635/667 (AID 1087); conditions: higher = more signal;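 note: score merges spot fluorescence at 667nm with spot signal to noise ratio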
[11] = tested on: PRMT1 (protein arginine N-methyltransferase 1); test: PRMT1 binders on small-molecule microarrays, primary screen, biochemical, small-molecule microarray, 635 nm fluorescence (AID 1088); conditions: small-molecule microarray binding, higher = more signal;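 note: binding of Prmt1 protein to compounds spotted on small-molecule microarray slides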
[12] = yeast growth modulation, basal conditions, primary screen, YJM789 clinical isolate, OD600, 24 h (AID 1089);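 note: growth of clinical yeast isolate S. cerevisiae YJM 789 seeded 1000 cells per well; test concentration not given here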; conditions: S. cerevisiae YJM789 growth, higher = more signal, called active from +8 up or from −8 down
[13] = fission yeast growth modulation, primary screen, strain 972, OD600, 24 h, no modulator (AID 1090);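 note: basal condition with compound alone and no growth modifier present; test concentration not given here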; conditions: S. pombe 972 growth, higher = more signal, called active from +8 up or from −8 down
[14] = S. cerevisiae growth modulation with rapamycin, primary screen, strain BY4716, OD600, 96 h (AID 1091); conditions: higher = more signal, called active from +8 up or from −8 down; note: test concentration not given here
[15] = biological target: Torsin-1A-interacting protein 2 (Homo sapiens) (UniProt Q8NFQ8); test: LULL1 binders on small-molecule microarray, primary screen, cell lysate, human LULL1 lysate, 635/667 nm fluorescence (AID 1092); conditions: hLULL1 lysate binding, 635 nm fluorescence, higher = more signal;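 note: probe is lysate of COS7 cells overexpressing human LULL1; score merges per-feature 667 nm fluorescence with signal-to-noise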
Torsin-1A-interacting protein 2 (Homo sapiens), sequence (Q8NFQ8 whole entry, looked up): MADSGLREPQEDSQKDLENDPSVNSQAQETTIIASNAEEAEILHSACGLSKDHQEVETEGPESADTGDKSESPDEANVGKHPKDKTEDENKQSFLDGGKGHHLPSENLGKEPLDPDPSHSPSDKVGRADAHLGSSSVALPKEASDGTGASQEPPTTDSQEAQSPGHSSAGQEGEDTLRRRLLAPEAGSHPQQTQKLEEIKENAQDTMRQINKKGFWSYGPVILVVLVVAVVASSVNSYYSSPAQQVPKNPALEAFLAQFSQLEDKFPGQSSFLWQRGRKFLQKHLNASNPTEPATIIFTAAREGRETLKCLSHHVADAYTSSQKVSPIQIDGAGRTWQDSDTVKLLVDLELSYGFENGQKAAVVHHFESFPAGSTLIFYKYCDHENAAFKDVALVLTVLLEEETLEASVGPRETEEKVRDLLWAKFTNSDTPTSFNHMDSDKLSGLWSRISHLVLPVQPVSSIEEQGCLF

[16] = E. coli growth modulation, two-sided OD650, primary screen, E. coli filamentation project, strain DRC41, 24 h (AID 1093); conditions: OD650, 24 h, higher = more signal, called active from +8 up or from −8 down;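 note: MC1000 strain lacking acrAB efflux and sulA so SOS filamentation is blocked; test concentration not given here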
[17] = small-molecule microarray binders of probe aLefty2, primary screen, biochemical, biotinylated probe, 635/667 nm fluorescence (AID 1094); conditions: higher = more signal;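 note: score merges spot fluorescence near 667 nm with spot signal-to-noise ratio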
[18] = tested on: Noggin (protein binding on small-molecule microarray); test: Noggin binders on small-molecule microarray, primary screen, biochemical, 635/667 nm fluorescence (AID 1095); conditions: 635 nm fluorescence, higher = more signal;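 note: score merges 667 nm feature fluorescence with signal to noise over triplicate slides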
[19] = biological target: Neurogenic locus notch homolog protein 3 (Homo sapiens) (UniProt Q9UM47); test: NOTCH3 binders on small-molecule microarray, primary screen, biochemical, 635/667 nm fluorescence (AID 1096); conditions: NOTCH3 binding, 635 nm fluorescence, higher = more signal
[20] = small-molecule microarray binders of probe aEGFR, primary screen, biochemical, biotinylated probe, 635/667 nm fluorescence (AID 1097); conditions: higher = more signal;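 note: probe is a biotinylated anti-EGFR antibody binding compounds printed on slides; score combines fluorescence near 667 nm and signal to noise of each spot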

For `COC(=O)C[C@@H]1C[C@H](C)[C@]2(O1)C(=O)N(Cc1ccccc1)c1ccc(NC(C)=O)cc12`, the composite z-score [1] was -0.589, the composite z-score [2] was 0.108 and the composite z-score [3] was -0.144. The composite z-score [4] was 0.315, the composite z-score [5] was 0.381 and the composite z-score [6] was -0.12. The composite z-score [7] was 0.443, the z-score [8] was 0.74 (inactive) and the composite z-score [9] was -0.0507. The composite z-score [10] was 0.0012, the composite z-score [11] was -0.509 and the z-score [12] was 0.498 (inactive). The z-score [13] was -1.1 (inactive), the z-score [14] was 0.134 (inactive) and the composite z-score [15] was 0.053. For the same molecule, the z-score [16] was 0.827 (inactive), the composite z-score [17] was -0.166 and the composite z-score [18] was 0.571. The composite z-score [19] was 0.107 and the composite z-score [20] was -0.111.

`CC(=CC1CCCCC1)[C@@H](NC(=O)c1ccc(C(F)(F)F)cc1)c1ccc(-c2ccccc2)cc1` showed a composite z-score [1] of 0.21, a composite z-score [2] of -0.259 and a composite z-score [3] of 0.0083. It also gave a composite z-score [4] of -0.0821, a composite z-score [5] of 0.0836 and a composite z-score [6] of 1.02. The composite z-score [7] was -0.54, the z-score [8] was 0.235 (inactive) and the composite z-score [9] was 0.112. The composite z-score [10] was 0.57, the composite z-score [11] was -0.211 and the z-score [12] was 0.537 (inactive). For the same molecule, the z-score [13] was -0.91 (inactive), the z-score [14] was -0.938 (inactive) and the composite z-score [15] was -0.192. For the same molecule, the z-score [16] was -1.33 (inactive), the composite z-score [17] was 0.0943 and the composite z-score [18] was 0.0323. It also gave a composite z-score [19] of -0.779 and a composite z-score [20] of 0.0353.

Work on `COC(=O)c1c(CC[C@@H](CO)NC(=O)N[C@@H](Cc2ccccc2)Cn2cc(C3(O)CCCCC3)nn2)oc(C(C)=O)c1C(=O)OC` yielded a composite z-score [1] of -0.352, a composite z-score [2] of 1.02 and a composite z-score [3] of -0.0478. For the same molecule, the composite z-score [4] was 0.337, the composite z-score [5] was 0.617 and the composite z-score [6] was 0.824. The composite z-score [7] was 0.862, the z-score [8] was 1.14 (inactive) and the composite z-score [9] was 0.439. For the same molecule, the composite z-score [10] was -0.0994, the composite z-score [11] was 1.55 and the z-score [12] was -2.65 (inactive). The z-score [13] was -1.81 (inactive), the z-score [14] was -0.415 (inactive) and the composite z-score [15] was 1.38. The z-score [16] was 1.31 (inactive), the composite z-score [17] was -0.0441 and the composite z-score [18] was 1.09. The composite z-score [19] was 1.12 and the composite z-score [20] was 0.0117.

For `Cc1c(NC(=O)CC#N)c(=O)n(-c2ccccc2)n1C`, the composite z-score [1] was -0.436, the composite z-score [2] was 0.114 and the composite z-score [3] was -0.0996. For the same molecule, the composite z-score [4] was 0.374, the composite z-score [5] was 0.348 and the composite z-score [6] was 0.379. The composite z-score [7] was 0.483, the z-score [8] was 1.66 (inactive) and the composite z-score [9] was 0.404. The composite z-score [10] was -0.498, the composite z-score [11] was 0.175 and the z-score [12] was -1.36 (inactive). For the same molecule, the z-score [13] was -0.263 (inactive), the z-score [14] was -0.722 (inactive) and the composite z-score [15] was 1.16. The z-score [16] was -0.325 (inactive), the composite z-score [17] was -0.225 and the composite z-score [18] was 0.407. The composite z-score [19] was 0.66 and the composite z-score [20] was -0.0856.

Work on `C=CCOC(=O)[C@@H]1[C@H]2C(=O)O[C@H](c3ccccc3)[C@H](c3ccccc3)N2[C@H](c2ccc(OCCOC(=O)[C@@H]3C[C@@H]4C(=O)N[C@@H](Cc5ccccc5)C(=O)N4[C@@H]3c3cccc(OCCO)c3)cc2)[C@@]12C(=O)Nc1ccc(I)cc12` yielded a composite z-score [1] of 0.224, a composite z-score [2] of 0.63 and a composite z-score [3] of -0.0566. It also gave a composite z-score [4] of 0.764, a composite z-score [5] of 1.03 and a composite z-score [6] of 1.03. The composite z-score [7] was 1.06, the z-score [8] was 1.06 (inactive) and the composite z-score [9] was 0.043. The composite z-score [10] was -0.0196, the composite z-score [11] was 1.53 and the z-score [12] was 1.39 (inactive). For the same molecule, the z-score [13] was 2.04 (inactive), the z-score [14] was 4.55 (inactive) and the composite z-score [15] was 1.83. For the same molecule, the z-score [16] was 0.0087 (inactive), the composite z-score [17] was -0.0286 and the composite z-score [18] was 1.5. For the same molecule, the composite z-score [19] was 0.974 and the composite z-score [20] was 0.0042.

`COc1ccc(C#Cc2ccc3c(c2)[C@]2(C(=O)N3)[C@H](c3ccc(O)cc3)N3[C@H](c4ccccc4)[C@H](c4ccccc4)OC(=O)[C@H]3[C@@H]2C(=O)N2CCCCCCC2)cc1` showed a composite z-score [1] of 3.42, a composite z-score [2] of 0.524 and a composite z-score [3] of 0.858. The composite z-score [4] was 0.488, the composite z-score [5] was 1.39 and the composite z-score [6] was 1.01. The composite z-score [7] was 1.25, the z-score [8] was -0.263 (inactive) and the composite z-score [9] was 3.25. The composite z-score [10] was 0.0914, the composite z-score [11] was 1.55 and the z-score [12] was -1.51 (inactive). The z-score [13] was -0.0733 (inactive), the z-score [14] was 1.15 (inactive) and the composite z-score [15] was 4.08. The z-score [16] was 0.484 (inactive), the composite z-score [17] was 1.61 and the composite z-score [18] was 1.86. For the same molecule, the composite z-score [19] was 1.07 and the composite z-score [20] was 0.778.

Work on `O=C1C2C=CC(C(O)c3ccc(-c4ccccc4)s3)N(n3cnnc3)C2C(=O)N1Cc1ccccc1` (stereo not given) yielded a composite z-score [1] of 0.0626, a composite z-score [2] of -0.0982 and a composite z-score [3] of -0.083. The composite z-score [4] was -0.0152, the composite z-score [5] was 0.207 and the composite z-score [6] was 0.802. The composite z-score [7] was 1.04, the z-score [8] was 0.545 (inactive) and the composite z-score [9] was 0.415. For the same molecule, the composite z-score [10] was -0.0645, the composite z-score [11] was 0.147 and the z-score [12] was -0.466 (inactive). For the same molecule, the z-score [13] was -11.7 (active), the z-score [14] was -0.0238 (inactive) and the composite z-score [15] was 1.77. The z-score [16] was -0.485 (inactive), the composite z-score [17] was -0.0823 and the composite z-score [18] was -0.0489. For the same molecule, the composite z-score [19] was 0.225 and the composite z-score [20] was -0.0716.

`CCOC(=O)C[C@H]1[C@H](OC(=O)c2ccc(-c3ccccc3)cc2)[C@@H](NC(=O)Cc2ccc(OC)cc2)c2cc(OCCCO)ccc2N1C(=O)c1ccc2ccccc2n1` showed a composite z-score [1] of -0.389, a composite z-score [2] of -0.188 and a composite z-score [3] of 0.0176. It also gave a composite z-score [4] of 0.178, a composite z-score [5] of 0.76 and a composite z-score [6] of 0.33. For the same molecule, the composite z-score [7] was 0.0896, the z-score [8] was 0.817 (inactive) and the composite z-score [9] was 0.484. For the same molecule, the composite z-score [10] was -0.0645, the composite z-score [11] was 0.532 and the z-score [12] was -0.914 (inactive). For the same molecule, the z-score [13] was 0.56 (inactive), the z-score [14] was 0.0126 (inactive) and the composite z-score [15] was 1.73. The z-score [16] was -0.733 (inactive), the composite z-score [17] was -0.0561 and the composite z-score [18] was 0.587. It also gave a composite z-score [19] of 0.317 and a composite z-score [20] of 0.223.

`COc1ccc([Si](C)(C)[C@@H]2[C@@H](CC(=O)N(CCO)Cc3ccccc3)O[C@]3(C(=O)N(C)c4ccccc43)[C@H]2C)cc1` showed a composite z-score [1] of 1.02, a composite z-score [2] of -0.135 and a composite z-score [3] of -0.0336. The composite z-score [4] was 0.628, the composite z-score [5] was 0.525 and the composite z-score [6] was 0.872. The composite z-score [7] was 1.11, the z-score [8] was -2.19 (inactive) and the composite z-score [9] was 1.21. For the same molecule, the composite z-score [10] was 0.411, the composite z-score [11] was 1.54 and the z-score [12] was -0.943 (inactive). For the same molecule, the z-score [13] was 0.14 (inactive), the z-score [14] was 0.451 (inactive) and the composite z-score [15] was 1.81. For the same molecule, the z-score [16] was -0.0145 (inactive), the composite z-score [17] was 0.512 and the composite z-score [18] was 1.21. For the same molecule, the composite z-score [19] was 0.963 and the composite z-score [20] was 0.238.
